Where “and” joins values, the source holds several entries; their conditions need not be identical. Equal values may be shown once. Records with an inconclusive call do not appear. More than one record can exist for a structure, and the calls need not agree. Calls of active or inactive are those of the source. Rule for the calls, unless noted: active = hit-call score of the fitted dose curve at least 0.9, where 1 is the maximum; inconclusive = response in the unintended direction; inactive = score below 0.9.
Read-out: not listed separately
Assay: BSK_3C_VCAM1: BioMAP Diversity Plus: 3C Assay for Vascular cell adhesion molecule 1 (VCAM1) Biomarker Activity (AID 2282999; active = hit-call score of the fitted dose curve at least 0.9, where 1 is the maximum; inactive = score below 0.9)
Details: BioMAP 3C HUVEC, VCAM1 ELISA, cytokine-stimulated; actives raise or lower the signal
Method in brief: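 Vascular primary endothelium (human umbilical vein) was exposed to chemicals and assayed 24 h later. VCAM-1 levels came from ELISA, with DMSO serving as baseline for bidirectional fitting.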

outcome, inactive:
Cc1cccc2c1ccc1ccccc12, COc1cc(OC)nc(NC(=O)NS(=O)(=O)Nc2ccccc2C(=O)N(C)C)n1, O=C(NO)c1ccccc1, CC1=NN(c2ccccc2)C(=O)C1, O=C(O)CCC(F)(F)C(F)(F)C(F)(F)C(F)(F)C(F)(F)F, Oc1cc2ccccc2cc1O, CCC(C)c1ccccc1O (configuration not stated), O=P(O)(O)CCC(F)(F)C(F)(F)C(F)(F)C(F)(F)C(F)(F)C(F)(F)C(F)(F)C(F)(F)F, O=C(NCc1ncc(C(F)(F)F)cc1Cl)c1c(Cl)cccc1Cl

AC50, active:
CCCCCCCCCCCCCCCCCC[N+](C)(C)Cc1ccccc1 1.91 µM, O=C(O)C(F)(F)OC(F)(F)C(F)(F)OC(F)(F)C(F)(F)OC(F)(F)C(F)(F)C(F)(F)C(F)(F)F 52.2 µM and 50.4 µM, NC(=NCCCCCCN=C(N)/N=C(\N)Nc1ccc(Cl)cc1)/N=C(\N)Nc1ccc(Cl)cc1 7.92 µM

Read-out: not listed separately
Assay: BSK_4H_Eotaxin3: BioMAP Diversity Plus: 4H Assay for Eotaxin 3 Biomarker Activity (AID 2283000; active = hit-call score of the fitted dose curve at least 0.9, where 1 is the maximum; inactive = score below 0.9;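 for outcome: CCL26 protein level quantified by ELISA in parallel with SRB cytotoxicity check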)
Details: primary human endothelial cells (HUVEC); actives raise or lower the signal
Method in brief: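 Human umbilical vein endothelial cells (BSK_4H system) dosed with test chemical; Eotaxin-3 (CCL26) measured by ELISA 24 h after dosing. Bidirectional curve fitting relative to DMSO negative control as baseline.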

outcome, inactive:
Cc1cccc2c1ccc1ccccc12, COc1cc(OC)nc(NC(=O)NS(=O)(=O)Nc2ccccc2C(=O)N(C)C)n1, O=C(NO)c1ccccc1, CC1=NN(c2ccccc2)C(=O)C1, O=C(O)CCC(F)(F)C(F)(F)C(F)(F)C(F)(F)C(F)(F)F, Oc1cc2ccccc2cc1O, CCC(C)c1ccccc1O (configuration not stated), O=C(NCc1ncc(C(F)(F)F)cc1Cl)c1c(Cl)cccc1Cl

AC50, active:
CCCCCCCCCCCCCCCCCC[N+](C)(C)Cc1ccccc1 2.84 µM, O=C(O)C(F)(F)OC(F)(F)C(F)(F)OC(F)(F)C(F)(F)OC(F)(F)C(F)(F)C(F)(F)C(F)(F)F 45.5 µM and 51.6 µM, NC(=NCCCCCCN=C(N)/N=C(\N)Nc1ccc(Cl)cc1)/N=C(\N)Nc1ccc(Cl)cc1 5.53 µM, O=P(O)(O)CCC(F)(F)C(F)(F)C(F)(F)C(F)(F)C(F)(F)C(F)(F)C(F)(F)C(F)(F)F 41.5 µM and 28.8 µM

Molecular target: human Peroxisome Proliferator-activated Receptor alpha (PPARa), PPARA (gene 5465) (UniProt Q07869)
Assay: ATG_PPARa_TRANS: Attagene TRANS-FACTORIAL HepG2 Assay for human Peroxisome Proliferator-activated Receptor alpha (PPARa) (AID 2283001);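 for AC50: potency for gain of reporter signal over DMSO so agonist or activator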
Details: not given
Method in brief: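 Cells (HepG2) are transfected with multiple reporter transcription units, exposed to chemical for 24 h, then total RNA is reverse-transcribed and amplified. Labelled products are quantified by capillary electrophoresis; induction is referenced to DMSO.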

Sequence of human Peroxisome Proliferator-activated Receptor alpha (PPARa), PPARA (gene 5465) (Q07869 whole entry, looked up): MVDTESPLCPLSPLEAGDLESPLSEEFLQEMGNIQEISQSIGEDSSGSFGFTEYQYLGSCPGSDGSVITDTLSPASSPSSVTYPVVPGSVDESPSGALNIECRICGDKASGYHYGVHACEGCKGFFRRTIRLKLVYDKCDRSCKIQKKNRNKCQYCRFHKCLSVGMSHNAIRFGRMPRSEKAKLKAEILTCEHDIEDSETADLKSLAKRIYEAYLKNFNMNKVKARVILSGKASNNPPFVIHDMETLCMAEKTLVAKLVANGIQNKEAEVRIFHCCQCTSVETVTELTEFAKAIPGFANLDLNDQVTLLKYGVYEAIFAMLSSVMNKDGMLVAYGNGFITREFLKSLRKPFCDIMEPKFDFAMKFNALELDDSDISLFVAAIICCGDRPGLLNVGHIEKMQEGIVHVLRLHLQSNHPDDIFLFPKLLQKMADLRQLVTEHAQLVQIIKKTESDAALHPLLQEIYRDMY

outcome, inactive:
Cc1cccc2c1ccc1ccccc12, CCCCCCCCCCCCCCCCCC[N+](C)(C)Cc1ccccc1, O=C(OC(=O)C(F)(F)C(F)(F)F)C(F)(F)C(F)(F)F, Cc1ccc2ccc3ccc(C)cc3c2c1, COc1cc(OC)nc(NC(=O)NS(=O)(=O)Nc2ccccc2C(=O)N(C)C)n1, CCCCCCCCCCCC[N+](C)(C)CCCCCCCCCCCC, O=S(=O)(c1ccc(OCc2ccccc2)cc1)c1ccccc1O, CC1COCc2cc3c(cc21)C(C)(C)C(C)C3(C)C (configuration not stated), CCOC(C)=O, O=C(F)C(F)(F)C(F)(F)C(F)(F)C(F)F, O=c1cc(-c2ccccc2)oc2ccc3ccccc3c12, Cc1ccccc1C(OCCN(C)C)c1ccccc1 (configuration not stated), O=C(O)C(F)(F)OC(F)(F)C(F)(F)OC(F)(F)C(F)(F)OC(F)(F)C(F)(F)C(F)(F)C(F)(F)F, COC(=O)C(F)(F)C(F)(F)C(F)(F)C(F)(F)C(F)(F)F, CC1=NN(c2ccccc2)C(=O)C1, O=C(O)CCC(F)(F)C(F)(F)C(F)(F)C(F)(F)C(F)(F)F, NC(=NCCCCCCN=C(N)/N=C(\N)Nc1ccc(Cl)cc1)/N=C(\N)Nc1ccc(Cl)cc1, O=C1c2ccccc2C(=O)c2c(O)c(O)cc(O)c21, CCOC=C(C(=O)OCC)C(=O)OCC, OCC1CCC(CO)CC1 (configuration not stated), FC(F)(F)C1(F)C(F)(F)C(F)(F)C(F)(F)C(F)(C(F)(F)F)C1(F)F (configuration not stated), CCc1cccc(CC)c1N(COC)C(=O)CS(=O)(=O)O, c1cc2cccc3c4cccc5cccc(c(c1)c23)c54, c1cnc2c(c1)ccc1cccnc12, O=C(c1cc(O)c(O)c(O)c1)c1ccc(O)c(O)c1O, FC(F)(F)N1C(F)(F)C(F)(F)OC(F)(F)C1(F)F, NNc1nc(-c2ccc([N+](=O)[O-])cc2)cs1, CCC(C)c1ccccc1O (configuration not stated), C[N+](C)(CCCNS(=O)(=O)CCC(F)(F)C(F)(F)C(F)(F)C(F)(F)C(F)(F)C(F)(F)F)CC(=O)[O-], O=P(O)(O)CCC(F)(F)C(F)(F)C(F)(F)C(F)(F)C(F)(F)C(F)(F)C(F)(F)C(F)(F)F, O=C(NCc1ncc(C(F)(F)F)cc1Cl)c1c(Cl)cccc1Cl, CCCCN(C)C

AC50, active:
CCCCCCC(C)(C)C(=O)O 18 µM, O=C(O)C(F)(F)OC(F)(F)C(F)(F)OC(F)(F)C(F)(F)OC(F)(F)C(F)(F)C(F)(F)C(F)(F)F 24 µM, Oc1cc2ccccc2cc1O 42.8 µM, C=C(c1ccc(C(=O)O)cc1)c1cc2c(cc1C)C(C)(C)CCC2(C)C 33.6 µM, c1cnc2c(c1)ccc1cccnc12 28.6 µM, CCCCCCOC(=O)c1ccc(O)cc1 63.7 µM

— PubChem BioAssay (EPA / NIEHS)
